# Experimental data: PubChem BioAssay
# For some assays here: Potency and affinity values are given separately. The list shows a part of the results. Calls of active or inactive are those of the source.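 How the source made its calls, unless noted: active means substances whose mean melting-temperature shift, as a percentage of the reference inhibitor's shift, reaches about 5.3% (limit read from the data); inactive means the rest.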
# Tests used:
# [1] = Brca1-Bard1 BiLC signal decrease – luminescence, single concentration, counter-screen for Mdm2/MdmX interaction inhibitor project, confirmation (AID 504668; call rule not given here); details: Brca1/Bard1 bimolecular luciferase complementation counterscreen, at 8 µM, stronger effect = higher value
# [2] = target: Tumor necrosis factor receptor superfamily member 10B (Homo sapiens) (UniProt O14763); experiment: viability loss of caspase-8 NB7 cells with TRAIL – with/without TRAIL, luminescence panel, confirmation (AID 651596; in the data active means activity above about 50%); details: NB7 neuroblastoma + caspase-8, TRAIL sensitization, NB7 Caspase-8, with TRAIL, mean of runs, at 10 µM, stronger effect = higher value
# [3] = as above; details: NB7 neuroblastoma + caspase-8, without TRAIL, NB7 Caspase-8, without TRAIL, mean of runs, at 10 µM
# [4] = HIF-2a driven luciferase blockers, single dose – luminescence, 786-0 RCC cells, confirmation (AID 651580;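 active means mean inhibition across four replicates of at least 40 percent at the single tested concentration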); details: HIF-2a luciferase reporter luminescence, overnight, at 18.8 µM, stronger effect = higher value
# [5] = HIF-1a luciferase reporter signal reduction – MiaPaCa-2 cells, single concentration, counter-screen for HIF-2a inhibitor project, confirmation (AID 651589;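 active means mean inhibition of the reporter signal across four replicates at the single tested dose of 50% or more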); details: MiaPaCa-2 HIF-1a luciferase reporter, desferoxamine, overnight; at 18.8 µM; stronger effect = higher value
# [6] = target: Carboxy-terminal domain RNA polymerase II polypeptide A small phosphatase 1 (Homo sapiens) (UniProt Q9GZU7); experiment: SCP1 melting temperature change from compounds – biophysical, differential scanning fluorimetry, orthogonal assay for Scp-1 inhibitor project, confirmation (AID 540329); details: Recombinant SCP1, Sypro Orange thermal shift Tm; at 40 µM; stronger effect = higher value;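 further: 0% = Tm of DMSO wells and 100% = Tm with sodium orthovanadate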
# [7] = target: Tumor necrosis factor receptor superfamily member 10B (Homo sapiens) (UniProt O14763); experiment: compound enhancement of TRAIL-induced cell killing – NB7 cells plus caspase-8, luminescence, panel, dose response (AID 652002); details: NB7 neuroblastoma +caspase-8, TRAIL sensitization, luminescence viability, NB7+Caspase-8, with TRAIL, run 1; at 12.5 µM (top of the series)
# [8] = target: Tumor necrosis factor receptor superfamily member 10B (Homo sapiens) (UniProt O14763); experiment: as above; details: NB7 neuroblastoma +caspase-8, TRAIL sensitization, luminescence viability, NB7+Caspase-8, with TRAIL, run 2; at 12.5 µM (top of the series)
# [9] = as above; details: NB7 neuroblastoma +caspase-8, no TRAIL, compound-alone cytotoxicity counter-screen, luminescence viability, NB7+Caspase-8, run 1; at 12.5 µM (top of the series) unless noted
# [10] = as above; details: NB7 neuroblastoma +caspase-8, no TRAIL, compound-alone cytotoxicity counter-screen, luminescence viability, NB7+Caspase-8, run 2; at 12.5 µM (top of the series) unless noted
# [11] = MLLE domain peptide-binding blockers, IC50 – biochemical, fluorescence polarization, FITC-PAM2 peptide, dose response (AID 602259;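 active means mean IC50 at or below a set limit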); details: GST-MLLE/FITC-PAM2 peptide binding
# [12] = inhibition of PEG-3 promoter luciferase signal – cell-based, HeLa, luciferase reporter, single concentration, confirmation (AID 602417;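 active means at 20 µM dose, 40% or more inhibition averaged across four replicates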); details: HeLa PEG-Prom luciferase reporter, luminescence, overnight; at 20 µM; stronger effect = higher value
# Chain of Carboxy-terminal domain RNA polymerase II polypeptide A small phosphatase 1 (Homo sapiens) (Q9GZU7 76-261 limits assumed): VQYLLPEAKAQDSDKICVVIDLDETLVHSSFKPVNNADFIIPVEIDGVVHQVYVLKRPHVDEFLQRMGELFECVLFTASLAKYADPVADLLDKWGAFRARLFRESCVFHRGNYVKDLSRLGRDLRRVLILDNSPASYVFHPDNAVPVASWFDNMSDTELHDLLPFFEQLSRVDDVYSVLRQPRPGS
# Chain of Tumor necrosis factor receptor superfamily member 10B (Homo sapiens) (O14763 whole entry, looked up): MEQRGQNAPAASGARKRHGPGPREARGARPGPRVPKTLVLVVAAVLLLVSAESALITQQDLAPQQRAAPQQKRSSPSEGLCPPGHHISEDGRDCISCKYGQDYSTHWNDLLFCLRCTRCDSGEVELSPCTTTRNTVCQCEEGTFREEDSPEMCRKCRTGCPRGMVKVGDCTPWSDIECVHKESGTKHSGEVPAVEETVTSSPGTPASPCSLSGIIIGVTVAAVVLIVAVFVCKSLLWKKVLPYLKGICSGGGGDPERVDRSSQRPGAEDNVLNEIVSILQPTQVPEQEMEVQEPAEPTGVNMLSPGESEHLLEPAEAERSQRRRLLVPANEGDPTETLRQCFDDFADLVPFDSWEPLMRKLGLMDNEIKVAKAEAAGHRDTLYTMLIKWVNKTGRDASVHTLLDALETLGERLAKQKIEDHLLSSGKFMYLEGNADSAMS
compound,measurement,setting,value
O=C(CSc1ccccn1)Nc1nonc1[N+](=O)[O-],inhibition,[1],29.3% (active)
same,activity,[2],30.1%
same,activity,[3],58.2%
Cc1ccc(-c2nn(C(C)(C)C)c3ncnc(N)c23)cc1,inhibition,[1],30.7% (active)
same,inhibition,[4],70.1% (active)
same,inhibition,[5],93.8% (active)
CCCCCCCC[n+]1cccc2c3ccccc3ccc21,inhibition,[1],23.3% (active)
same,activity,[2],74.7%
same,activity,[3],63.9%
O=C(COC(=O)c1cnc(Cl)c(Cl)c1)NCc1ccco1,thermal shift relative to vanadate control,[6],-1.58% (inactive)
C=Cc1ccc(C(=O)N2CCCC(CCC(=O)N3CCN(c4ccccn4)CC3)C2)cc1 (centres undefined),thermal shift relative to vanadate control,[6],-35.8% (inactive)
Cc1cc(/C=C2\SC(=O)N(C)C2=O)c(C)n1-c1cccc(C(=O)O)c1,thermal shift relative to vanadate control,[6],1.65% (inactive)
COc1cccc2cc(-c3cc(=O)oc4cc(C)c(O)cc34)oc12,thermal shift relative to vanadate control,[6],-12.5% (inactive)
O=C(Cn1nnc(-c2ccc3c(c2)OCO3)n1)NCc1ccco1,thermal shift relative to vanadate control,[6],2.67% (inactive)
O=C(Nc1ccc(OCC(F)(F)C(F)F)c(C(F)(F)F)c1)c1ccccc1O,inhibition,[1],28.2% (active)
same,activity,[2],67.8%
same,activity,[3],68%
CCCc1nc(-c2cc3cc(C)ccc3[nH]c2=O)no1,thermal shift relative to vanadate control,[6],-30.4% (inactive)
CCOC(=O)c1sc(NC(=O)c2cc(-c3ccccc3C)nc3ccccc23)c(C#N)c1C,inhibition,[1],32.4% (active)
same,activity,[2],54.4%
same,activity,[3],40.4%
same,"activity, % sensitization",[7],16.7%
same,"activity, % sensitization",[8],-4.14%
same,"activity, % sensitization",[9],4.11%
same,"activity, % sensitization",[10],-11.3%
CNS(=O)(=O)c1cccc(C(=O)OCC(=O)N2c3ccccc3NC(=O)C2(C)C)c1,thermal shift relative to vanadate control,[6],0.5% (inactive)
Cc1ccccc1NC(=O)CN1C(=O)N/C(=C\c2cccn2-c2cccc(C(=O)O)c2)C1=O,thermal shift relative to vanadate control,[6],7.04% (active)
COc1ccc(Cc2nnc(NC(=O)Cc3cccs3)s2)cc1,thermal shift relative to vanadate control,[6],9.39% (active)
Cc1ccc(SCC(=O)NC(=O)NCc2ccco2)c(C)c1,thermal shift relative to vanadate control,[6],-1.14% (inactive)
ON=C1/C(=N\O)CC2(C/C1=N/O)OCCO2,thermal shift relative to vanadate control,[6],4.94% (inactive)
Cc1cc(NC(=O)c2cncc(Br)c2)ccc1NC(=O)c1cc2ccccc2o1,inhibition,[1],28.6% (active)
same,activity,[2],58.9%
same,activity,[3],13.3%
same,"activity, % sensitization",[7],7.53%
same,"activity, % sensitization",[8],53.9%
same,"activity, % sensitization",[9],12.3%
same,"activity, % sensitization",[10],28.1%
O=C(COC(=O)CCC(=O)c1cccs1)NCc1ccco1,thermal shift relative to vanadate control,[6],-2.74% (inactive)
C[N+](C)(C)CCNC(=O)c1cc[n+](Cc2ccccc2)c(/C=N/O)c1,thermal shift relative to vanadate control,[6],-22.6% (inactive)
CC(C)CCOc1ccc(C(=O)C[N+]2(C)CCOCC2)cc1,thermal shift relative to vanadate control,[6],-16.6% (inactive)
COc1ccc(Cl)cc1NC(=O)CCS(=O)(=O)c1ccc(Br)cc1,thermal shift relative to vanadate control,[6],3.48% (inactive)
CN(C)c1ccnc2c[cH-]cc12.[Fe].c1ccc(-[c-]2[c-](-c3ccccc3)[c-](-c3ccccc3)[c-](-c3ccccc3)[c-]2-c2ccccc2)cc1 (centres undefined),inhibition,[1],32% (active)
same,activity,[2],6.08%
same,activity,[3],-38.5%
Cc1ccc(C(=O)NNC(=O)c2cc3cc4ccccc4nc3s2)cc1,thermal shift relative to vanadate control,[6],-10.9% (inactive)
N#Cc1nc(NCC(F)F)nc(Nc2cc(F)cc(F)c2)n1,inhibition,[1],28% (active)
same,activity,[2],63.2%
same,activity,[3],71.3%
COc1ccc(/C=C/C(=O)OCC(=O)NC2CCCCCC2)cc1OC,thermal shift relative to vanadate control,[6],-3.16% (inactive)
O=C(COC(=O)c1ccc(F)cc1F)Nc1ncccn1,thermal shift relative to vanadate control,[6],1.27% (inactive)
CCCCCc1cc(=O)oc2c(C(CCN(CC)CC)c3cc(OC)c(OC)c(OC)c3)c(OC)cc(OC)c12 (centres undefined),inhibition,[1],32% (active)
same,activity,[2],52.9%
same,activity,[3],54.7%
same,"activity, % sensitization",[7],-8.61%
same,"activity, % sensitization",[8],49.1%
same,"activity, % sensitization",[9],-1%
same,"activity, % sensitization",[10],3.69%
O=C(COC(=O)c1ccccc1O)NCc1ccco1,thermal shift relative to vanadate control,[6],-13.8% (inactive)
CCCCCCc1cc2cc(S(=O)(=O)c3ccc(F)c(Cl)c3)c(=O)oc2cc1O,inhibition,[1],27.6% (active)
same,activity,[2],55.4%
same,activity,[3],40%
same,"activity, % sensitization",[7],-8.78%
same,"activity, % sensitization",[8],-2.26%
same,"activity, % sensitization",[9],-6.43%
same,"activity, % sensitization",[10],-24.8%
Cc1ccc(CCNC(=O)c2ccc3nc4ccccc4c(=O)n3c2)cc1,thermal shift relative to vanadate control,[6],-6.77% (inactive)
C[C@H](CO)N1C[C@H](C)[C@H](CN(C)C(=O)Nc2ccc(C(F)(F)F)cc2)Oc2c(NC(=O)c3ccncc3)cccc2C1=O,thermal shift relative to vanadate control,[6],1.36% (inactive)
CC[n+]1c(C)n(-c2ccccc2)c2ccc(NC(C)=O)cc21,thermal shift relative to vanadate control,[6],-13.8% (inactive)
O=C(CCC(=O)N/N=C/c1ccc(Br)o1)N/N=C/c1ccc(Br)o1,thermal shift relative to vanadate control,[6],-1.53% (inactive)
COc1cccc(NC(C)=[N+](C)CCNS(=O)(=O)c2ccc(Cl)cc2)c1,thermal shift relative to vanadate control,[6],-9.24% (inactive)
Cc1oc2c(C)c3oc(=O)c(CC(=O)N[C@@H](CC(C)C)C(=O)N[C@@H](Cc4ccccc4)C(=O)O)c(C)c3cc2c1C,thermal shift relative to vanadate control,[6],-12.3% (inactive)
Cc1ccc(Cc2nnc(SCC(=O)Nc3ccc(C)cc3C)[nH]c2=O)cc1,thermal shift relative to vanadate control,[6],4.55% (inactive)
C[n+]1ccc(C(=O)NCc2ccccc2)cc1,thermal shift relative to vanadate control,[6],-7.9% (inactive)
CO/N=C(\C(=O)N[C@@H]1C(=O)N2C(C(=O)O)=C(COC(C)=O)CS[C@H]12)c1csc(N)n1 (stereo in doubt),thermal shift relative to vanadate control,[6],-5.16% (inactive)
Cc1ccc(NC(=O)CSc2nc3ccc(Nc4nc(N5CCOCC5)nc(N5CCOCC5)n4)cc3s2)cc1,inhibition,[1],26.2% (active)
same,activity,[2],58.1%
same,activity,[3],40.5%
same,"activity, % sensitization",[7],-7.95%
same,"activity, % sensitization",[8],-11.3%
same,"activity, % sensitization",[9],-21% [at 6.25 µM]
same,"activity, % sensitization",[10],-31.8%
CCCCC(O)(CCCC)C(=O)NN(C(=O)CCl)c1ccccc1,inhibition,[1],34% (active)
same,activity,[2],92.2%
same,activity,[3],95.7%
O=C(Nc1cccnc1)c1cc2cc(Br)ccc2oc1=O,thermal shift relative to vanadate control,[6],0.88% (inactive)
CCOC(=O)C1=C(C)c2ccccc2OC1(C)C(=O)OCC (centres undefined),thermal shift relative to vanadate control,[6],-2.89% (inactive)
Cc1c(Cl)cnc(NC(=O)COC(=O)c2ccc(S(=O)(=O)NCc3ccco3)cc2)c1Cl,thermal shift relative to vanadate control,[6],10.3% (active)
C[c-]1[c-](C)[c-](C)[c-](C)[c-]1C.[Fe].c1cc2nccc(N3CCCC3)[c-]2c1 (centres undefined),IC50,[11],> 66 µM (inactive)
C=CC[C@@H](CC(=O)N[C@@H](CO)Cc1ccccc1)C(=O)N[C@H](COC(=O)[C@H](CC=C)CC(=O)OC(C)(C)C)Cc1ccccc1,inhibition,[12],6.88% (inactive)
